# Source: PubChem BioAssay (NCATS)
# Inconclusive results are not listed. Entries that show only a call come without a potency. Calls of active or inactive are those of the source. Unless noted, calls follow the shape of the dose curve; as a rule, active = well fitted curve in the direction sought with a large enough effect; inconclusive = small, poorly fitted or top-dose-only effect, or another doubt; inactive = no such curve, though single readings can be large; an effect the other way counts as inactive or inconclusive.
# How the values were obtained:
# [1] = target: Lysosomal acid glucosylceramidase (Homo sapiens) (UniProt P04062); test: Glucocerebrosidase-p2 (AID 348; in the data active = potency below about 10 µM; also: potency is read from the fitted curve at half-maximal effect); conditions: purified GBA, blue fluorogenic substrate, 40 min
# Sequence of Lysosomal acid glucosylceramidase (Homo sapiens) (P04062 whole entry, looked up): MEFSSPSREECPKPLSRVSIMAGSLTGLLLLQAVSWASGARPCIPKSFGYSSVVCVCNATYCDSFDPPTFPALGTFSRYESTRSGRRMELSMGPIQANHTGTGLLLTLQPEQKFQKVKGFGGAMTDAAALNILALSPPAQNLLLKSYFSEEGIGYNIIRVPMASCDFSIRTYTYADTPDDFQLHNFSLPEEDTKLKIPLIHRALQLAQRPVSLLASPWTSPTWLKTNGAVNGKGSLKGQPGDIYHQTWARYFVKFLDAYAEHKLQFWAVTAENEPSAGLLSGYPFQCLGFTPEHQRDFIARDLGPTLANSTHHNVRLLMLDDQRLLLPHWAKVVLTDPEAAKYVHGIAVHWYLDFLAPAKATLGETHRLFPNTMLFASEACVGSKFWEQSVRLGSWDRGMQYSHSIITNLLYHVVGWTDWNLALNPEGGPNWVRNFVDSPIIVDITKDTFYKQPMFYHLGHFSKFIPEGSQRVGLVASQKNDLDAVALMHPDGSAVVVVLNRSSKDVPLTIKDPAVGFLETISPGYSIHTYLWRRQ
# Procedure, shortened: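 Normal human glucocerebrosidase (0.2 nM) with blue fluorogenic substrate (80 uM final) in citrate/phosphate pH 5.9 with 10mM sodium taurocholate, 0.01% tween-20; 40 min RT, NaOH/glycine stop; fluorescence Ex 365/Em 440; AC50 from a titration from 0.6 nM upwards.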
# [2] = AP1 Signaling Pathway (AID 357; active = well fitted curve in either direction with a large enough effect, not every such curve was filed as active;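 also: ME-180 reporter cells stimulated with EGF at its EC50 level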); conditions: ME-180 AP-1-bla reporter, EGF-induced, beta-lactamase ratio, 5 h; at 7.69 µM (top of the series) unless noted
# Procedure, shortened: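 Read-out was the 460nm/530nm emission ratio (excitation 405nm) after CCF4 loading for 2.5 hours at room temperature. Cells carried an AP-1-driven beta-lactamase reporter, were stimulated with EC50 EGF plus compound for 5 hours, and AC50 values came from titrations.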
# [3] = Stat Signaling Pathway (AID 446; active = well fitted curve in either direction with a large enough effect, not every such curve was filed as active;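 also: ME-180 cervical cancer cells given 40 pM IL-6 alongside compound; SIE-controlled beta-lactamase reporter measured as 460/530 nm FRET emission ratio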); conditions: ME-180 (cervical carcinoma) SIE beta-lactamase reporter, IL-6 stimulated, 5 h; at 7.69 µM (top of the series) unless noted
# Procedure, shortened: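 Overnight-plated ME-180 cells bearing a STAT Inducible Element beta-lactamase reporter; 5 h co-exposure to compound and 40 pM IL-6; values normalized to 300 pM IL-6 and 125 nM JAK inhibitor controls.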
# [4] = target: Glucocorticoid receptor (Homo sapiens) (UniProt P04150); test: GR-EFC Redistribution (AID 451; calls by dose curve; also: potency is read from the fitted curve at half-maximal effect); conditions: CHO-K1 GR-EFC translocation, beta-gal luminescence, 2 h
# Sequence of Glucocorticoid receptor (Homo sapiens) (P04150 whole entry, looked up, the tested form may be a part): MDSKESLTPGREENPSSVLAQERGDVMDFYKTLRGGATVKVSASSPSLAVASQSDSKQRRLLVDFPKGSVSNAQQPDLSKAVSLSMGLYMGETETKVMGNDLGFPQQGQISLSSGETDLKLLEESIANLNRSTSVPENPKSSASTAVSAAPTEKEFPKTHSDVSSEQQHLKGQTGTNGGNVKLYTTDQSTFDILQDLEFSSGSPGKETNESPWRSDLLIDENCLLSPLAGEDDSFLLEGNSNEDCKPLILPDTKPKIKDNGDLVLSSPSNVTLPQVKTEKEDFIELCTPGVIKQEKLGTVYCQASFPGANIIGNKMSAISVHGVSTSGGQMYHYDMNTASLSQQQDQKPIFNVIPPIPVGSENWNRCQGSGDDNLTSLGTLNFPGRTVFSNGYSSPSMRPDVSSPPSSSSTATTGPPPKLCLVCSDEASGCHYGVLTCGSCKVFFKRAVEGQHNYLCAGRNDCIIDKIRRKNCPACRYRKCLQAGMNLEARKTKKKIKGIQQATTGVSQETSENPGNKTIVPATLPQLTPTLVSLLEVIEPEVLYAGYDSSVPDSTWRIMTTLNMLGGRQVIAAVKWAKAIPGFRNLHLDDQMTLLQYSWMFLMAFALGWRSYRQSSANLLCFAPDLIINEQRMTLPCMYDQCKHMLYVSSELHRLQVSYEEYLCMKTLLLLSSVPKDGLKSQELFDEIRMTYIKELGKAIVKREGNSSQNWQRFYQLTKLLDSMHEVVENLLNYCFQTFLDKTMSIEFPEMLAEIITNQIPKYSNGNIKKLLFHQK
# Procedure, shortened: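 CHO-K1 cells stably expressing nuclear-localized β-gal enzyme acceptor and GR fused C-terminally to the enzyme donor fragment; ligand-driven nuclear translocation restores β-gal by complementation. Compounds titrated up to 46 uM final, 2 h at 37 °C; luminescence read.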
# [5] = target: Mitogen-activated protein kinase 10 (Mus musculus) (UniProt Q61831); test: JNK3 AlphaScreen Assay (AID 530; active = well fitted curve in either direction with a large enough effect, not every such curve was filed as active;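 also: kinase came from lysate of stimulated human HepG2 cells; signal reports phosphorylation of biotinylated GST-cJun 1-79 at Ser73 with 10 µM ATP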); conditions: JNK3 lysate, c-Jun phosphorylation; series mostly up to 57.1 µM
# Procedure, shortened: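 Phosphorylation of biotinylated GST-cJun(1-79) at Ser73 is measured by AlphaScreen proximity luminescence. Enzyme is JNK3 in HepG2 lysates activated with interleukin-1beta and tumor necrosis factor alpha; ATP is 10 uM final.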
# [6] = target: 3',5'-cyclic-AMP phosphodiesterase 4B (Homo sapiens) (UniProt Q07343); test: qHTS Assay for Inhibitors of PDE-IV (AID 607; active = well fitted activation curve with a large enough effect in the main read-out, with a control signal flat, not every such curve was filed as active); conditions: HEK293 ACTOne CNG channel cells, membrane potential fluorescence; series mostly up to 22.9 µM
# Sequence of 3',5'-cyclic-AMP phosphodiesterase 4B (Homo sapiens) (Q07343 whole entry, looked up): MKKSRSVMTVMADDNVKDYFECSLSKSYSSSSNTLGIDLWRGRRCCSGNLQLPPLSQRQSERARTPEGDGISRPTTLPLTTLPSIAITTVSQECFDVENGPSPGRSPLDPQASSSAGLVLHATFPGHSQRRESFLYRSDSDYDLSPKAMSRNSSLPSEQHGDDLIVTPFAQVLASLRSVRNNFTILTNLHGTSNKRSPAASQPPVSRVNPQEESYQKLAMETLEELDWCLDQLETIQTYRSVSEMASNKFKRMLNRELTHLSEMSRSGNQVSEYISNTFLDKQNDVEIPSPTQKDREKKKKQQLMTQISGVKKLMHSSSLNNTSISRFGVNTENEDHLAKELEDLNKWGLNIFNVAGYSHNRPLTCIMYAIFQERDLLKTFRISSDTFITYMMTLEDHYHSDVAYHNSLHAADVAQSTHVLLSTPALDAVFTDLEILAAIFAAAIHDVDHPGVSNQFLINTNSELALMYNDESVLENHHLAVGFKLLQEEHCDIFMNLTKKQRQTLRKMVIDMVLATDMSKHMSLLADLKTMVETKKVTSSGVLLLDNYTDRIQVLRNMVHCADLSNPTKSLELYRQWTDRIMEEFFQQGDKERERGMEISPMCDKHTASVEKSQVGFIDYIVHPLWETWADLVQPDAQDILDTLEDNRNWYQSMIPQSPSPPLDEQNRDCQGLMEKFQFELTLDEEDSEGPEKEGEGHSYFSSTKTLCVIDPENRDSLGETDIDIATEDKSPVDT
# Procedure, shortened: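 Live HEK293 cells with a modified cyclic nucleotide-gated (CNG) channel report intracellular cAMP via membrane-potential dye fluorescence (ex 535/em 590 nm). Endogenous PDE-IV was targeted. Compounds were tested at up to 22.9 uM final; RO 20-1724 100 uM served as control.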
# [7] = Primary qHTS for small molecule stabilizers of the endoplasmic reticulum resident proteome: Secreted ER Calcium Modulated Protein (SERCaMP) assay (AID 1508630); conditions: SH-SY5Y GLuc-SERCaMP (Gaussia luciferase released on ER calcium loss) secretion, thapsigargin, luminescence; series mostly up to 38.4 µM
# Procedure, shortened: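 The SH-SY5Y reporter protocol was run at 3 concentrations up to 38.3 uM (primary) or 11 concentrations (follow-up): 16 h compound, 100 nM thapsigargin for 4 h, then extracellular luciferase luminescence.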
# [8] = target: Rap guanine nucleotide exchange factor 3 (Homo sapiens) (UniProt O95398); test: Confirmatory qHTS for antagonist of cAMP-regulated guanine nucleotide exchange factor 3 (EPAC1) (AID 1645880); conditions: EPAC1 Rap1B-BODIPY-GDP exchange, fluorescence; series mostly up to 115 µM; also: nearly all actives have a fitted effect of over 55% in size
# Procedure, shortened: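 Released BODIPY-GDP fluoresces less than Rap1-bound BODIPY-GDP; the signal is followed at 480/540 nm at 5-min intervals over 30 min, after 5 min at room temperature. Reactions contain 100 nM EPAC1, 250 nM RAP1B-BODIPY-GDP and 50 uM GDP; results are normalized to ATA and DMSO.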
# [9] = target: Rap guanine nucleotide exchange factor 3 (Homo sapiens) (UniProt O95398); test: Confirmatory qHTS for agonist of cAMP-regulated guanine nucleotide exchange factor 3 (EPAC1) (AID 1645881); conditions: EPAC1 Rap1B BODIPY-GDP exchange fluorescence; series mostly up to 154 µM;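 also: EPAC1 catalysed release of BODIPY-GDP from Rap1B seen as fluorescence loss; nearly all actives have a fitted effect of over 75% in size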
# [10] = target: Rap guanine nucleotide exchange factor 4 (Homo sapiens) (UniProt Q8WZA2); test: Confirmatory qHTS for agonist of cAMP-regulated guanine nucleotide exchange factor 4 (EPAC2) (AID 1645884); conditions: EPAC2 GEF activity, Rap1B-BODIPY-GDP fluorescence; series mostly up to 154 µM;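 also: nucleotide exchange releases bodipy-GDP from Rap1 and this lowers its fluorescence; nearly all actives have a fitted effect of over 65% in size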
# Sequence of Rap guanine nucleotide exchange factor 4 (Homo sapiens) (Q8WZA2 whole entry, looked up): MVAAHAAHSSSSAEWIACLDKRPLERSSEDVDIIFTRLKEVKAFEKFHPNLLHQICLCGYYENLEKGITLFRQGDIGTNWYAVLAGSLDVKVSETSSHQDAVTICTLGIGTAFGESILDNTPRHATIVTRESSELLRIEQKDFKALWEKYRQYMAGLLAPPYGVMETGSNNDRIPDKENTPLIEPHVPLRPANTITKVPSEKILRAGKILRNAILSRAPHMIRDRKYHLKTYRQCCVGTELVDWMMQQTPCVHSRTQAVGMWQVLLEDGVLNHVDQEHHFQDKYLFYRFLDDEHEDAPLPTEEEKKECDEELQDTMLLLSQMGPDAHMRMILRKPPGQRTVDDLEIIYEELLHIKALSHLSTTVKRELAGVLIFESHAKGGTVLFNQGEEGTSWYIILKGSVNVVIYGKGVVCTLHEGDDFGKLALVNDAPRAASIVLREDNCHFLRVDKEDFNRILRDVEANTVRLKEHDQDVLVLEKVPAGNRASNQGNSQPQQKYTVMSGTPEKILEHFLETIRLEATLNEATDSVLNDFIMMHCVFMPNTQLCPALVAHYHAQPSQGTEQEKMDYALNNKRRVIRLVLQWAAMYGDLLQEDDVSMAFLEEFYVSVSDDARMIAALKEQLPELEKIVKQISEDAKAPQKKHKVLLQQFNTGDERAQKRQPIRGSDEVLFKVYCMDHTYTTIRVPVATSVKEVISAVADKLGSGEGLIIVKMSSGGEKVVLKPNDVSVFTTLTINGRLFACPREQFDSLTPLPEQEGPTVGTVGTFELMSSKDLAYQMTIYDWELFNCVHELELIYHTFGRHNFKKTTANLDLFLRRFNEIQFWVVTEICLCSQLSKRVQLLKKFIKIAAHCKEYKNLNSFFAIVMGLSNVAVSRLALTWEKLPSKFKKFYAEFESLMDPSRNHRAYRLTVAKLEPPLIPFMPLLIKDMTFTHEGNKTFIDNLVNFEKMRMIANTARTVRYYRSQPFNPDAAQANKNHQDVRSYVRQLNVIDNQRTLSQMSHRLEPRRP
# [11] = target: Rap guanine nucleotide exchange factor 4 (Homo sapiens) (UniProt Q8WZA2); test: Confirmatory qHTS for antagonist of cAMP-regulated guanine nucleotide exchange factor 4 (EPAC2) (AID 1645885); conditions: EPAC2 Rap1B-BODIPY-GDP exchange fluorescence, biochemical; series mostly up to 114 µM; also: nearly all actives have a fitted effect of over 25% in size
# [12] = target: Cytochrome P450 1A2 (Homo sapiens) (UniProt P05177); test: p450-cyp1a2 (AID 410; calls by dose curve; also: potency is read from the fitted curve at half-maximal effect); conditions: recombinant CYP1A2, luciferin-ME demethylation, luminescence; series mostly up to 57 µM
# Procedure, shortened: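 Luminescent demethylation readout: Luciferin-ME (100uM, equal to Km) turned over by 20nM CYP1A2 for 60 min at room temperature after NADPH regeneration addition, following 10 min compound preincubation. Normalization used 57 uM furafylline as full inhibition.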
# [13] = target: Glucocorticoid receptor (Homo sapiens) (UniProt P04150); test: GR-GFP Redistribution (AID 450;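 active = compounds whose dose series gives a full or clear partial fitted curve of increased nuclear translocation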; also: potency is read from the fitted curve at half-maximal effect); conditions: U2OS GR-GFP nuclear translocation, laser cytometry, 2 h
# [14] = target: Cytochrome P450 3A4 (Homo sapiens) (UniProt P08684); test: qHTS Assay for Inhibitors and Substrates of Cytochrome P450 3A4 (AID 884); conditions: recombinant CYP3A4, Luciferin-PPXE luminescence; series mostly up to 57.1 µM; also: potency is read from the fitted curve at half-maximal effect; nearly all actives have a fitted effect of over 50% in size
# Sequence of Cytochrome P450 3A4 (Homo sapiens) (P08684 whole entry, looked up): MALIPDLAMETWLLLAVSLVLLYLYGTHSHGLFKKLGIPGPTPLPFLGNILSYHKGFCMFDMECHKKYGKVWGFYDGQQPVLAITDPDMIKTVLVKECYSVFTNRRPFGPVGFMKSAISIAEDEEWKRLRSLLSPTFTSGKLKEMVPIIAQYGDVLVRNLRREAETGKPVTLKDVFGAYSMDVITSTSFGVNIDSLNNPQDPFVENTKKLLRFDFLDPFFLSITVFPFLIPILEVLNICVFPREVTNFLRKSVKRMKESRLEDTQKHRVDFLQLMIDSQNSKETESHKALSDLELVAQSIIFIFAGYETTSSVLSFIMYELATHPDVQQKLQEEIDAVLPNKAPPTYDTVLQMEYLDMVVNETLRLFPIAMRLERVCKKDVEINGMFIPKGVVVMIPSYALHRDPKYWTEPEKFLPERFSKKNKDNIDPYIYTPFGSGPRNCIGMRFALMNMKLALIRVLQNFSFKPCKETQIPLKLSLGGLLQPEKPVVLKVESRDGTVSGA
# Procedure, shortened: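 Luminescent readout of luciferin produced by CYP3A4 (20 nM) dealkylation of Luciferin-PPXE, 25 uM (its KM). NADPH-driven reaction ran 60 min at RT after 10 min compound preincubation; data scaled to 57 uM ketoconazole as 100% inhibition.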
# [15] = target: Cytochrome P450 3A4 (Homo sapiens) (UniProt P08684); test: qHTS Assay for Activators of Cytochrome P450 3A4 (AID 885); conditions: recombinant CYP3A4, Luciferin-PPXE luminescence, 60 min; series mostly up to 57.1 µM; also: nearly all actives have a fitted effect of over 65% in size
# Procedure, shortened: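 Using 20nM recombinant human CYP3A4 in potassium phosphate (200mM), substrate Luciferin-PPXE at 25uM, luminescent luciferin detection followed a 60-min RT NADPH reaction; data scaled to 57 uM ketoconazole.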
# [16] = target: Dual specificity protein kinase CLK4 (Homo sapiens) (UniProt Q9HAZ1); test: qHTS Assay for Inhibitors of CDC-like Kinase 4 (Kinase-Glo Assay) (AID 1770); conditions: recombinant Clk4, Kinase-Glo ATP depletion luminescence; series mostly up to 66.7 µM; also: nearly all actives have a fitted effect of over 65% in size
# Sequence of Dual specificity protein kinase CLK4 (Homo sapiens) (Q9HAZ1 whole entry, looked up): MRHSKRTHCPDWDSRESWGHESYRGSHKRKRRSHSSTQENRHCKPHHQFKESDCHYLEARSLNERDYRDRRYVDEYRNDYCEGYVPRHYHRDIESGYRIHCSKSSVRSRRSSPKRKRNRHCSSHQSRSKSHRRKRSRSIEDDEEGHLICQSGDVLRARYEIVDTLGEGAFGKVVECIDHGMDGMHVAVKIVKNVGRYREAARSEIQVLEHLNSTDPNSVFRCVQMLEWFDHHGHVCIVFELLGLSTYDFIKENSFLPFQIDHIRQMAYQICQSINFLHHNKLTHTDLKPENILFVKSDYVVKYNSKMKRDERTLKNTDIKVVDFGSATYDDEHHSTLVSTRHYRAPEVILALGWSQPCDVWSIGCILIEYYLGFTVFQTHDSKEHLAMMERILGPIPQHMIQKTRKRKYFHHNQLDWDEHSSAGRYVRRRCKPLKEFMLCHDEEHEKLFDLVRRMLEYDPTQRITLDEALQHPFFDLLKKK
# Procedure, shortened: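 Readout: Kinase-Glo luminescence from ATP left after a 4.5 h room-temperature reaction of 25 nM Clk4 with 100 uM RS peptide and 1 uM ATP (final). Buffer: 25 mM Tris pH 7.5, 10 mM MgCl2.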
# [17] = target: Dual specificity protein kinase CLK4 (Homo sapiens) (UniProt Q9HAZ1); test: qHTS Assay for Inhibitors of CDC-like Kinase 4 (ADP-FP Assay) (AID 1795); conditions: Transcreener ADP fluorescence polarization; series mostly up to 50 µM;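 also: recombinant human CLK4 phosphorylating RS repeat peptide at 1 µM ATP; nearly all actives have a fitted effect of over 60% in size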
# Procedure, shortened: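 FP readout: Orange Transcreener ADP2 tracer (4 nM) plus ADP antibody, read after 30 min at room temperature. Kinase step: 6.25 nM Clk4, 100 uM RS peptide, 1 uM ATP, pH 7.5, 1 h.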
# [18] = target: Ubiquitin carboxyl-terminal hydrolase 1 (Homo sapiens) (UniProt O94782); test: Inhibitors of USP1/UAF1: Pilot qHTS (AID 504865); conditions: purified USP1/UAF1, Ub-rhodamine cleavage fluorescence; series mostly up to 54.9 µM; also: nearly all actives have a fitted effect of over 35% in size; also: potency is read from the fitted curve at half-maximal effect;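 as to activity change, negative = inhibition: rhodamine fluorescence freed from ubiquitin-rhodamine substrate followed over time; top concentration of the series differs between compounds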
# Sequence of Ubiquitin carboxyl-terminal hydrolase 1 (Homo sapiens) (O94782 whole entry, looked up): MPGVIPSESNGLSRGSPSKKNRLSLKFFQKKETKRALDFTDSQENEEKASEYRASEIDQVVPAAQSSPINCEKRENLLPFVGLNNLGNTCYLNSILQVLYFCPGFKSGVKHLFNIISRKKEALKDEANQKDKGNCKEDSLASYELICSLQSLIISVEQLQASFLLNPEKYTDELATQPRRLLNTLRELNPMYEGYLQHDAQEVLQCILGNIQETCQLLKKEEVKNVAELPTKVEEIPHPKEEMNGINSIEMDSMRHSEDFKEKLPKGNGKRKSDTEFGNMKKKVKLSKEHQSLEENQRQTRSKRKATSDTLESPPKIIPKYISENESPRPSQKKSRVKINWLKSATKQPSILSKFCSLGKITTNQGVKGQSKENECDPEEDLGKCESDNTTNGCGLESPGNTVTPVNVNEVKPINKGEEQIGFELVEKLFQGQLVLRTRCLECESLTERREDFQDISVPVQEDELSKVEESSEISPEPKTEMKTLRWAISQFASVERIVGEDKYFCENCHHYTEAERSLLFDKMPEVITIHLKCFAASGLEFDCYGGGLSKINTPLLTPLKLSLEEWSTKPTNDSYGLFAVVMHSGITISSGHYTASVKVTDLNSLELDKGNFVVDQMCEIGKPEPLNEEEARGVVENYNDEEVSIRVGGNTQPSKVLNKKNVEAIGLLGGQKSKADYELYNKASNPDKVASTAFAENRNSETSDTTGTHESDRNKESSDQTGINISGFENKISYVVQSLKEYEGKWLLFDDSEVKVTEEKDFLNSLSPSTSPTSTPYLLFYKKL
# Procedure, shortened: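 1nM USP1/UAF1 + cpd, 15 min RT; start w/ Ub-Rho 150nM final; kinetic FL 480/540 nm, 6 reads q60 s. Buffer 50mM HEPES pH 7.8, 0.5mM EDTA, 1mM TCEP, 0.01% Tween-20, 0.1 mg/ml BSA.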
# [19] = NFAT Signaling Pathway (AID 444; active = well fitted curve in either direction with a large enough effect, not every such curve was filed as active;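 also: carbachol stimulus at about its EC50 of 1 µM final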); conditions: Jurkat NFAT-bla M1, carbachol, beta-lactamase ratio, 5 h; at 7.69 µM (top of the series) unless noted
# Procedure, shortened: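 Jurkat cells carrying an NFAT-driven β-lactamase reporter and co-transfected muscarinic M1 receptor were treated with compound plus carbachol (1 uM final, an EC50 level) for 5 h at 37 °C. CCF4 loading followed for 1 h at RT; 460/530 nm ratio gave %activity.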
# [20] = qHTS Assay for Lipid Storage Modulators (AID 1519; calls by dose curve); conditions: Drosophila S3 cells, BODIPY lipid droplet/cell ratio, laser cytometry, cells loaded with oleic acid
# Procedure, shortened: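 Cells seeded at 5,000 per well were treated with compounds over a concentration series and loaded with oleic acid (400 uM, as added). Lipid droplet fluorescence (488 nm excitation, 500-530 nm channel) was read by laser-scanning cytometry and normalized to 20 uM Triacsin C.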
compound,measurement,setting,value
COC(=O)N1CCC2(CCCN(c3cccc(-c4ccccc4)c3)C2)CC1,Potency,[1],> 11.4 µM (inactive)
same,"activity change, negative = inhibition",[2],3.74% (inactive)
same,"activity, negative = inhibition",[3],-6.31% (inactive)
same,Potency,[4],> 46 µM (inactive)
same,Potency,[5],inactive
same,Potency,[6],inactive
same,outcome,[7],inactive
same,Potency,[8],inactive
same,Potency,[9],inactive
same,Potency,[10],inactive
same,Potency,[11],inactive
COc1ccccc1CNc1nc(-c2ccc3c(c2)OCO3)nc2ccccc12,"activity change, negative = inhibition",[2],24.7% (inactive)
same,Potency,[12],0.631 µM (active)
same,"activity, negative = inhibition",[3],-8.69% (inactive)
same,Potency,[13],> 46 µM (inactive)
same,Potency,[4],> 46 µM (inactive)
same,Potency,[5],inactive
same,Potency,[6],inactive
same,Potency,[14],1.26 µM (active)
same,Potency,[15],inactive
same,Potency,[16],inactive
same,Potency,[17],inactive
same,Potency,[18],inactive
same,outcome,[7],inactive
same,Potency,[8],inactive
same,Potency,[9],inactive
same,Potency,[10],inactive
same,Potency,[11],inactive
O=c1c(-c2cc(F)cc(F)c2)nc2cncnc2n1Cc1ccccc1Cl,Potency,[1],> 11.4 µM (inactive)
same,"activity change, negative = inhibition",[2],5.85% (inactive)
same,Potency,[12],5.01 µM (active)
same,"activity change, negative = inhibition",[19],-19.2% (inactive)
same,"activity, negative = inhibition",[3],-6.37% (inactive)
same,Potency,[13],> 9.22 µM (inactive)
same,Potency,[4],> 46 µM (inactive)
same,Potency,[5],inactive
same,Potency,[6],inactive
same,Potency,[15],inactive
same,Potency,[17],inactive
same,Potency,[18],inactive
same,outcome,[7],inactive
same,Potency,[8],inactive
same,Potency,[9],inactive
same,Potency,[10],inactive
same,Potency,[11],inactive
COc1cccc(Nc2ncc3nc(-c4cn(C)c5ccccc45)c(=O)n(C[C@H]4CCCO4)c3n2)c1,Potency,[1],> 11.4 µM (inactive)
same,"activity change, negative = inhibition",[2],-25.8% (inactive)
same,"activity change, negative = inhibition",[19],-1.76% (inactive)
same,"activity, negative = inhibition",[3],8.32% (inactive)
same,Potency,[13],> 9.22 µM (inactive)
same,Potency,[4],> 46 µM (inactive)
same,Potency,[5],inactive
same,Potency,[6],inactive
same,Potency,[16],inactive
same,Potency,[17],inactive
same,outcome,[7],inactive
same,Potency,[8],inactive
same,Potency,[9],inactive
same,Potency,[10],inactive
same,Potency,[11],inactive
COc1cc(C)c2c(c1C=O)Oc1c(c(C)c(O)c3c1C(O)OC3=O)OC2=O (stereo not given),Potency,[14],12.6 µM (active)
same,Potency,[15],inactive
same,"activity change, negative = inhibition",[20]; at 57.5 µM (top of the series),4.32% (inactive)
same,max response,[20]; measured here: cell count channel max response,5.41%
same,max response,[20]; measured here: lipid channel max response,11.3%
same,Potency,[18],56.2 µM (active)
same,outcome,[7],inactive
CN(C)c1ncc2nc(-c3ccc(F)cc3)c(=O)n(-c3ccccc3)c2n1,Potency,[1],> 11.4 µM (inactive)
same,"activity change, negative = inhibition",[2],-8.28% (inactive)
same,"activity change, negative = inhibition",[19],20.7% (inactive)
same,"activity, negative = inhibition",[3],28.3% (inactive)
same,Potency,[13],> 9.22 µM (inactive)
same,Potency,[4],> 46 µM (inactive)
same,Potency,[5],inactive
same,Potency,[17],inactive
same,outcome,[7],inactive
same,Potency,[8],inactive
same,Potency,[9],inactive
same,Potency,[10],inactive
same,Potency,[11],inactive
